A short description of test [1]: Quantitative High-Throughput drug screen in 47 multiple myeloma cell lines against the NCATS MIPE library collection: Karpas620_DSMZ cell viability assay (AID 1918959). Further: potency means the concentration at half of the fitted maximal effect; nearly all actives have a fitted effect of over 30% in size. Put shortly:
(§1)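 Myeloma cell lines, 500 cells per well, exposed to MIPE 4.0 library compounds for 48 h at 37C, 5% CO2. Viability from ATP by CellTiter-Glo luminescence; normalised to DMSO (100%) and media-only (0%) wells.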

Test [2] in a line: Quantitative High-Throughput drug screen in 47 multiple myeloma cell lines against the NCATS MIPE library collection: H1112_PLB cell viability assay (AID 1918967; further: nearly all actives have a fitted effect of over 30% in size; further: potency means the concentration at half of the fitted maximal effect). Put shortly:
(§2)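 Relative luminescence from CellTiter-Glo served as the viability signal, referenced to DMSO-treated (100%) and cell-free medium (0%) controls. Treatment lasted 48 hours at 37C with 500 cells per well.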

A short description of test [3]: Quantitative High-Throughput drug screen in 47 multiple myeloma cell lines against the NCATS MIPE library collection: KMS27_JCRB cell viability assay (AID 1918970). Further: nearly all actives have a fitted effect of over 30% in size. Further: potency means the concentration at half of the fitted maximal effect. The gist of the method:
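CellTiter-Glo luminescence after 48 h drug exposure at 37 °C; 500 cells/well, 1536-well format, pin-tool compound addition; DMSO = 100%, media-only = 0% viability.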

Test [4] is described as follows: Quantitative High-Throughput drug screen in 47 multiple myeloma cell lines against the NCATS MIPE library collection: KMS21BM_JCRB cell viability assay (AID 1918974). Further: potency means the concentration at half of the fitted maximal effect. As to conditions: ATP luminescence, 48 h; viability: at 45.8 µM (top of the series) unless noted. The gist of the method: as §2
The nature of test [5]: Quantitative High-Throughput drug screen in 47 multiple myeloma cell lines against the NCATS MIPE library collection: MOLP8_DSMZ cell viability assay (AID 1918977). Further: nearly all actives have a fitted effect of over 45% in size. Put shortly: (§3)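 500 cells/well per myeloma line exposed to pinned MIPE 4.0 compounds for 48 h at 37 °C, 5% CO2. Viability read as ATP by CellTiter-Glo luminescence, normalised to DMSO-only (100%) and media-only (0%) wells.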

Test [6] is described as follows: Quantitative High-Throughput drug screen in 47 multiple myeloma cell lines against the NCATS MIPE library collection: JIM3_ECACC cell viability assay (AID 1918963; further: nearly all actives have a fitted effect of over 35% in size; further: potency means the concentration at half of the fitted maximal effect). Put shortly: as §1
Test [7] is described as follows: Quantitative High-Throughput drug screen in 47 multiple myeloma cell lines against the NCATS MIPE library collection: KMS26_JCRB cell viability assay (AID 1918975). Further: nearly all actives have a fitted effect of over 45% in size. Further: potency means the concentration at half of the fitted maximal effect. Put shortly:
as §2

Test [8] is described as follows: Quantitative High-Throughput drug screen in 47 multiple myeloma cell lines against the NCATS MIPE library collection: JIM1_ECACC cell viability assay (AID 1918964; further: potency means the concentration at half of the fitted maximal effect). Put shortly:
as §2

Test [9] in a line: Quantitative High-Throughput drug screen in 47 multiple myeloma cell lines against the NCATS MIPE library collection: INA6_PLB cell viability assay (AID 1918965; further: nearly all actives have a fitted effect of over 55% in size; further: potency means the concentration at half of the fitted maximal effect). Put shortly:
as §1

A short description of test [10]: Quantitative High-Throughput drug screen in 47 multiple myeloma cell lines against the NCATS MIPE library collection: JJN3_DSMZ cell viability assay (AID 1918966; further: potency means the concentration at half of the fitted maximal effect; nearly all actives have a fitted effect of over 50% in size). The gist of the method:
as §2

A short description of test [11]: Quantitative High-Throughput drug screen in 47 multiple myeloma cell lines against the NCATS MIPE library collection: KMS12BM_JCRB cell viability assay (AID 1918971). Further: nearly all actives have a fitted effect of over 35% in size. Further: potency means the concentration at half of the fitted maximal effect. Put shortly:
as §2

A short description of test [12]: Quantitative High-Throughput drug screen in 47 multiple myeloma cell lines against the NCATS MIPE library collection: MMM1_PLB cell viability assay (AID 1918976). Further: nearly all actives have a fitted effect of over 35% in size. Further: potency means the concentration at half of the fitted maximal effect. The gist of the method:
as §3

The nature of test [13]: Quantitative High-Throughput drug screen in 47 multiple myeloma cell lines against the NCATS MIPE library collection: NCIH929_DSMZ cell viability assay (AID 1918978). Further: nearly all actives have a fitted effect of over 35% in size. Further: potency means the concentration at half of the fitted maximal effect. The gist of the method: as §3
The nature of test [14]: Quantitative High-Throughput drug screen in 47 multiple myeloma cell lines against the NCATS MIPE library collection: Karpas417_ECACC cell viability assay (AID 1918961). Further: potency means the concentration at half of the fitted maximal effect. The conditions noted are these: Karpas417 myeloma viability, CellTiter-Glo ATP luminescence, 48 h; viability (% of DMSO): at 45.8 µM (top of the series). The gist of the method: as §1
Background: In ATP-based viability assays light output follows the ATP content of the culture.

The nature of test [15]: Quantitative High-Throughput drug screen in 47 multiple myeloma cell lines against the NCATS MIPE library collection: KMS12PE_JCRB cell viability assay (AID 1918972). Further: nearly all actives have a fitted effect of over 30% in size. Further: potency means the concentration at half of the fitted maximal effect. The gist of the method: as §1
Test [16] is described as follows: Quantitative High-Throughput drug screen in 47 multiple myeloma cell lines against the NCATS MIPE library collection: KMS20_JCRB cell viability assay (AID 1918973). Further: potency means the concentration at half of the fitted maximal effect; nearly all actives have a fitted effect of over 45% in size. The gist of the method:
as §2

Test [17] is described as follows: Quantitative High-Throughput drug screen in 47 multiple myeloma cell lines against the NCATS MIPE library collection: KMM1_JCRB cell viability assay (AID 1918960). Further: nearly all actives have a fitted effect of over 30% in size. Further: potency means the concentration at half of the fitted maximal effect. Put shortly: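 ATP readout (CellTiter-Glo), 48 h drug incubation, 37 °C/5% CO2, 500 cells per well; normalisation to DMSO (100%) and media-only (0%) controls.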
Test [18] can be described thus: Quantitative High-Throughput drug screen in 47 multiple myeloma cell lines against the NCATS MIPE library collection: Karpas25_ECACC cell viability assay (AID 1918968; further: nearly all actives have a fitted effect of over 35% in size; further: potency means the concentration at half of the fitted maximal effect). The gist of the method:
as §2

Test [19] is described as follows: Quantitative High-Throughput drug screen in 47 multiple myeloma cell lines against the NCATS MIPE library collection: KHM11_PLB cell viability assay (AID 1918962). Further: nearly all actives have a fitted effect of over 35% in size. Further: potency means the concentration at half of the fitted maximal effect. Put shortly:
as §1

Structures are written as SMILES. Inconclusive results are not listed. Activity calls are given as the source filed them. The call rests on the fitted dose curve; in most records, active means well fitted curve in the direction sought with a large enough effect; inconclusive means small, poorly fitted or top-dose-only effect, or another doubt; inactive means no such curve, though single readings can be large; an effect the other way counts as inactive or inconclusive.

Consider `NC(=O)NN=Cc1ccc([N+](=O)[O-])o1`, for which the results for the Potency in test [1], in [3] and in test [4] were 18.7 µM (active), 14.8 µM (active) and 5.9 µM (active), respectively. Besides, the Potency result in test [2] and in test [5] was “inactive” in each case.
For the molecule `COc1ccc(Cc2ccc(NC(N)=O)cc2)cc1-c1cccc(Cl)c1`, the Potency result in test [6], in test [2] and in test [7] was “inactive” each time.
Turning to `COc1ccc(Cc2nccc3cc(OC)c(OC)cc23)cc1OC`, the Potency in test [8] is 16.6 µM (active); in [9], 20.9 µM (active); in test [10] it was 16.6 µM (active); in [11], 16.6 µM (active); in [12] it was 23.5 µM (active). Further, the Potency result in [4] and in test [13] was “inactive” throughout.
In the case of `CN(C)C1CCN(C(=O)c2ccc(NC(=O)Nc3nc(N4CCOCC4)nc(N4CCOCC4)n3)cc2)CC1`, the Potency is 0.0662 µM (active) in test [14]; 0.209 µM (active) in test [6]; 0.0083 µM (active) in [11]; 0.105 µM (active) in [15]; 0.105 µM (active) in [16]; 0.0209 µM (active) in [7].
For the molecule `Cc1ccn(-c2ccc(-c3ncco3)cc2)c(=O)c1-c1ccc2nc(N)ncc2c1`, the Potency in test [17] is 13.2 µM (active); in test [14], 5.26 µM (active); in [6], 10.5 µM (active); in test [9] it was 0.662 µM (active); in [18], 9.35 µM (active); in test [11], 13.2 µM (active). In addition, the Potency in [15] was 5.26 µM (active); in test [16], 8.33 µM (active). Besides, the Potency result in test [2] and in test [3] was “inactive” throughout.
For `O=C(Nc1ccccc1Br)N[C@@H]1CCN(c2ccc(C(F)(F)F)cn2)C1`, the Potency entry in test [17], in [14], in test [15], in [5] and in [13] was “inactive” throughout. Besides, the Potency in test [19] was 14.8 µM (active); in test [9], 16.6 µM (active); in test [18], 18.7 µM (active); in test [12], 23.5 µM (active).
As for `c1ccc2c(-c3cnn4cc(-c5ccc(N6CCNCC6)cc5)cnc34)ccnc2c1`, the Potency in test [9] is 2.35 µM (active); in [2], 3.32 µM (active); in test [11] it was 14.8 µM (active).
Take `N[C@H](CSC(c1ccccc1)(c1ccccc1)c1ccccc1)C(=O)O`: the Potency is 14.8 µM (active) in [8], 7.43 µM (active) in test [9], 11.8 µM (active) in test [18] and 18.7 µM (active) in test [3]. Further, the Potency entry in test [12] is “inactive”.
As for `COC[C@@H](c1ccc(C(F)(F)F)cc1)N1CCN(C2(C)CCN(C(=O)c3c(C)ncnc3C)CC2)C[C@H]1C`, the Potency entry in test [19], in [3], in [11], in test [7] and in [5] was “inactive” throughout. For the same molecule, the Potency was 26.4 µM (active) in test [9], 13.2 µM (active) in test [2], 8.33 µM (active) in test [18] and 9.35 µM (active) in test [13].
As to `CO[C@H]1C[C@@H]2CC[C@@H](C)[C@@](O)(O2)C(=O)C(=O)N2CCCC[C@@H]2C(=O)O[C@H]([C@H](C)C[C@@H]2CC[C@H](OP(C)(C)=O)[C@H](OC)C2)CC(=O)[C@H](C)C=C(C)[C@@H](O)[C@@H](OC)C(=O)[C@H](C)C[C@H](C)C=CC=CC=C1C`, the Potency is 18.7 µM (active) in [2], 20.9 µM (active) in test [18] and 18.7 µM (active) in test [4].
Consider `CCN(CC)CCOc1ccc(C(=C(Cl)c2ccccc2)c2ccccc2)cc1`, for which the Potency result in [6], in [9], in [18], in [11], in test [12] and in test [5] was “inactive” each time. Moreover, the Potency in [4] was 18.7 µM (active).
Take `Cc1nnc(C(C)C)n1C1C[C@H]2CC[C@@H](C1)N2CC[C@H](NC(=O)C1CCC(F)(F)CC1)c1ccccc1` (stereo not given in full): the Potency entry in test [6] and in test [5] was “inactive” each time. In addition, the Potency in test [2] is 14.8 µM (active).

The values above are taken from PubChem BioAssay (NCATS).
